In ChEMBL document CHEMBL3988442, “University of Dundee, Small-Polar-MMV Screening Library” (2021) one finds Percent Effect data, which are given here for four compounds.

Structures are written as SMILES. For some of these results: Potency and affinity values are given separately.

Set-up in all cases: scale not given: direction of the effect not stated beside the values
The target of assay [1] is Protein translocase subunit SecA (Escherichia coli (strain K12)) (UniProt P10408). Briefly: Assay to Identify E. coli SecA ATPase Inhibitors. It counts as functional. The settings on record: 30 µM.
Assay [2] has as its target T1, Ubiquitin-activating enzyme e1, putative (Leishmania donovani (strain BPK282A1)) (UniProt E9BSI1).
T1 sequence (whole entry): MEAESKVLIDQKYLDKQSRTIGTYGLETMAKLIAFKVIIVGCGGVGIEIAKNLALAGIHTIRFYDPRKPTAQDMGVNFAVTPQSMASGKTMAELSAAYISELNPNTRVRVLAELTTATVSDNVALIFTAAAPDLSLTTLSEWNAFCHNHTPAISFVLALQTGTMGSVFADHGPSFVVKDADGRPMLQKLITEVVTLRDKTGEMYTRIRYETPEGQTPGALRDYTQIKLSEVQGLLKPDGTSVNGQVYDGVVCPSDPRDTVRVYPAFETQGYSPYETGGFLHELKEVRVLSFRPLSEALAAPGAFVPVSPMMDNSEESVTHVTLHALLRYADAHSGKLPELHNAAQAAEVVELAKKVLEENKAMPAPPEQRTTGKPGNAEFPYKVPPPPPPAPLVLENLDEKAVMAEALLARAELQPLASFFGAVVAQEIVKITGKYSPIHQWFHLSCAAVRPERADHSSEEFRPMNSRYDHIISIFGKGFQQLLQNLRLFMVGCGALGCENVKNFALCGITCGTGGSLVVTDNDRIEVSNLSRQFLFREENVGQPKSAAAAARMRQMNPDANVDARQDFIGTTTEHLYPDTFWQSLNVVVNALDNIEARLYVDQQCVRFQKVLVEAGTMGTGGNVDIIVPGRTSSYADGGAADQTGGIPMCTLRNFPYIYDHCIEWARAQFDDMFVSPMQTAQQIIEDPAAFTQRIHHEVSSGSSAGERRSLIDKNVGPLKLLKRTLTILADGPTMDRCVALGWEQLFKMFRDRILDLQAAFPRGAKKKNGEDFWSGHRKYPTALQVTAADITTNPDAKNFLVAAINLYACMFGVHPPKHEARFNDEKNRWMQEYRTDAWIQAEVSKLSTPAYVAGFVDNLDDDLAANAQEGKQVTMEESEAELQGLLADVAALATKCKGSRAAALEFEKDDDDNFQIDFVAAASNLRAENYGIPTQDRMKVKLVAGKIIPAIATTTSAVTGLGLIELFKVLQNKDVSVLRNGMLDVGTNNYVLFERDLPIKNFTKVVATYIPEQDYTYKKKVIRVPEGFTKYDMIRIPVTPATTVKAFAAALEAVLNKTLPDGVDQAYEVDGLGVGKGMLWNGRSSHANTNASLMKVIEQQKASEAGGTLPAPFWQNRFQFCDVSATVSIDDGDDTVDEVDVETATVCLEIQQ
As to the kind of experiment: Leishmania donovani Ubiquitin Activating Enzyme (LdE1). It counts as functional. The settings on record: 30 µM.

Assay [3] deals with T2, Aspartate--tRNA(Asp/Asn) ligase (Mycobacterium tuberculosis (strain ATCC 25618 / H37Rv)) (UniProt P9WFW3).
T2 sequence (whole entry): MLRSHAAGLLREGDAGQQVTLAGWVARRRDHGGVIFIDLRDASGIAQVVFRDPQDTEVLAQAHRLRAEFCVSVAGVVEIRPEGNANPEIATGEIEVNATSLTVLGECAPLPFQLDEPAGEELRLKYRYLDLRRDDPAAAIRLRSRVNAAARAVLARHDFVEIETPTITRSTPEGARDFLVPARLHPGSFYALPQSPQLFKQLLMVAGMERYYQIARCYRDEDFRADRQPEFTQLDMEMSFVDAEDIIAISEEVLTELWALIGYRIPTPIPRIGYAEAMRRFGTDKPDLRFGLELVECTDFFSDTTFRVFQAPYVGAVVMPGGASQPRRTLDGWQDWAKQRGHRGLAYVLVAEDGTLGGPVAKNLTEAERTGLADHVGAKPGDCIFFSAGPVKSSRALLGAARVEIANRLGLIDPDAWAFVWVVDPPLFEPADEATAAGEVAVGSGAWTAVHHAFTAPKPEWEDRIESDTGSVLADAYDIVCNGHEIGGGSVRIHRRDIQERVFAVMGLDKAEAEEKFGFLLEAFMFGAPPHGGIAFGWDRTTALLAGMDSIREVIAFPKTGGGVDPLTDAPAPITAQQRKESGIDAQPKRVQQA
As to the kind of experiment: Assay for Asp RNA synthetase-1 from Mycobacterium tuberculosis. It counts as functional. The settings on record: 30 µM.

The target of assay [4] is AMP-activated protein kinase, AMPK (Homo sapiens) (UniProt P54646+O43741+P54619+Q9UGJ0+Q9Y478+Q13131+Q9UGI9). Briefly: AMP-dependent Kinase enzyme assay. An in vitro enzyme assay that detects ADP turnover that is directly proportional to AMPK activity. This uses naive AMPK that is activated during the assay with MK-8722. It counts as functional. The settings on record: 30 µM.

Assay [5] addresses Sialic acid-binding Ig-like lectin 9 (Homo sapiens) (UniProt Q9Y336). Briefly: Hs-Siglec9 ALPHAscreen SOP 20170721. The settings on record: 10 µM. On the technique in general: Alpha assays give light when donor and acceptor beads are brought close together.
For the next assay, the system named is Trypanosoma cruzi. As to the kind of experiment: Trypanosoma cruzi phosphomannomutase and mannose-1-phosphate guanylyltransferase assay. It counts as functional. The settings on record: 10 µM.
Assay [6] deals with T3, Arginase-2, mitochondrial (Homo sapiens) (UniProt P78540).
T3 sequence (whole entry): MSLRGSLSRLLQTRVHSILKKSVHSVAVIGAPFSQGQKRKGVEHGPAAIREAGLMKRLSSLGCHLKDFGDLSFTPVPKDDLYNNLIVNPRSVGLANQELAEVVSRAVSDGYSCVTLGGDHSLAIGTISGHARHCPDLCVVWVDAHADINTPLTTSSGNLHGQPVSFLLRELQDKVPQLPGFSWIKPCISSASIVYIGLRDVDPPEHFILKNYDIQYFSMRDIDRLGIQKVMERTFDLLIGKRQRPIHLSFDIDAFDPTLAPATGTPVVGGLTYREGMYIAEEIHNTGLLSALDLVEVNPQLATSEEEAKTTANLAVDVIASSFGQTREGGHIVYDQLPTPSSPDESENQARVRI
Briefly: in vitro enzyme assay to detect the production of urea directly proportional to the activity of Arginase II. Also: in the data most compounds retested in dose-response had high values. Format: functional. The settings on record: 33.3 µM.

For assay [7], the target named is T4, Proteasome subunit beta (Trypanosoma cruzi) (UniProt O96673).
T4 sequence (whole entry): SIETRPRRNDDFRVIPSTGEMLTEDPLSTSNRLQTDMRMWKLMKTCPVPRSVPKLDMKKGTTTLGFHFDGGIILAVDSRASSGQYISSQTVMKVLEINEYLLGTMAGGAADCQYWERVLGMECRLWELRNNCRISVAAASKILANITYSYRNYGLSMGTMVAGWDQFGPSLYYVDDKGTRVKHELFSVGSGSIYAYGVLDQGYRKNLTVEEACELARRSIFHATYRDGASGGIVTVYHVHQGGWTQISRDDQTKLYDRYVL
Briefly: Trypanosoma cruzi proteasome chymotrypsin-like activity (TcProtChymo) assay. Also: in the data most compounds retested in dose-response had high values. The settings on record: 9.37 µM. Format: functional.

For the next assay, the species on record is Homo sapiens. As to the kind of experiment: To identify inhibition of the IFN signalling (Jak-Stat) pathway via expression of an eGFP reporter gene under the control of an IFN-stimulated response element (ISRE) containing MxA promoter. It counts as functional. The settings on record: 30 µM.
Assay [8] deals with Shiga toxin 2 (Escherichia coli O157:H7) (UniProt P09385+P09386). Briefly: E. coli 0.157:H7 Shiga Toxin SOP - stx2 screening assay. Format: functional. The settings on record: 30 µM.
The target in assay [9] is T5, Tyrosyl-tRNA synthetase, putative (Trypanosoma cruzi (strain CL Brener)) (UniProt Q4DSP6).
T5 sequence (whole entry): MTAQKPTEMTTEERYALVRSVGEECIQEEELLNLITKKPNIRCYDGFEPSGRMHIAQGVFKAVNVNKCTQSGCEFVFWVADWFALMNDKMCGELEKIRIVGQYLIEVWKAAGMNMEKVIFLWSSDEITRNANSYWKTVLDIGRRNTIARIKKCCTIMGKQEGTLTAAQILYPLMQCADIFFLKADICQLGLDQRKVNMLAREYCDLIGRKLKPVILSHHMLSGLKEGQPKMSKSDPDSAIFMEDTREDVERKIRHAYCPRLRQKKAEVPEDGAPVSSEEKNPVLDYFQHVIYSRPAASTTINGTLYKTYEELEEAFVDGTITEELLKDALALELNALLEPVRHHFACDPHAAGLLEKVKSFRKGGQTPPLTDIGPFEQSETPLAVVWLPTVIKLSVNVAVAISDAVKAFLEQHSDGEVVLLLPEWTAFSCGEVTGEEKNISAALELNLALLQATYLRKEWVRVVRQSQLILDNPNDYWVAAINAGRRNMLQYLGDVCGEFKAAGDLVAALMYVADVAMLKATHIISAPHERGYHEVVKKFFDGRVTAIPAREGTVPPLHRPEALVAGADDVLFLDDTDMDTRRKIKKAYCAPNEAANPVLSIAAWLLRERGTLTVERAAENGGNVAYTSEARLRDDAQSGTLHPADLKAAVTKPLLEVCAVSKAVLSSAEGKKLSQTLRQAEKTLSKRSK
As to the kind of experiment: Trypanosoma cruzi tyrosyl tRNA synthetase (TcYRS) _High Tyrosine SOP. Also: in the data most compounds retested in dose-response had high values. Format: functional. The settings on record: 30 µM.

Assay [10] concerns the target T5, Tyrosyl-tRNA synthetase, putative (Trypanosoma cruzi (strain CL Brener)). Briefly: Trypanosoma cruzi tyrosyl tRNA synthetase (TcYRS) SOP. Format: functional. The settings on record: 30 µM.
Assay [11] deals with Chromo domain-containing protein 1 (Saccharomyces cerevisiae (strain ATCC 204508 / S288c) (Baker's yeast)) (UniProt P32657). As to the kind of experiment: ScCHD-1 Enzyme Inhibition Assay. Also: in the data most compounds retested in dose-response had high values. Format: functional. The settings on record: 30 µM.
Chromo domain-containing protein 1 (Saccharomyces cerevisiae (strain ATCC 204508 / S288c) (Baker's yeast)), sequence (P32657 whole entry, the tested form may be a part): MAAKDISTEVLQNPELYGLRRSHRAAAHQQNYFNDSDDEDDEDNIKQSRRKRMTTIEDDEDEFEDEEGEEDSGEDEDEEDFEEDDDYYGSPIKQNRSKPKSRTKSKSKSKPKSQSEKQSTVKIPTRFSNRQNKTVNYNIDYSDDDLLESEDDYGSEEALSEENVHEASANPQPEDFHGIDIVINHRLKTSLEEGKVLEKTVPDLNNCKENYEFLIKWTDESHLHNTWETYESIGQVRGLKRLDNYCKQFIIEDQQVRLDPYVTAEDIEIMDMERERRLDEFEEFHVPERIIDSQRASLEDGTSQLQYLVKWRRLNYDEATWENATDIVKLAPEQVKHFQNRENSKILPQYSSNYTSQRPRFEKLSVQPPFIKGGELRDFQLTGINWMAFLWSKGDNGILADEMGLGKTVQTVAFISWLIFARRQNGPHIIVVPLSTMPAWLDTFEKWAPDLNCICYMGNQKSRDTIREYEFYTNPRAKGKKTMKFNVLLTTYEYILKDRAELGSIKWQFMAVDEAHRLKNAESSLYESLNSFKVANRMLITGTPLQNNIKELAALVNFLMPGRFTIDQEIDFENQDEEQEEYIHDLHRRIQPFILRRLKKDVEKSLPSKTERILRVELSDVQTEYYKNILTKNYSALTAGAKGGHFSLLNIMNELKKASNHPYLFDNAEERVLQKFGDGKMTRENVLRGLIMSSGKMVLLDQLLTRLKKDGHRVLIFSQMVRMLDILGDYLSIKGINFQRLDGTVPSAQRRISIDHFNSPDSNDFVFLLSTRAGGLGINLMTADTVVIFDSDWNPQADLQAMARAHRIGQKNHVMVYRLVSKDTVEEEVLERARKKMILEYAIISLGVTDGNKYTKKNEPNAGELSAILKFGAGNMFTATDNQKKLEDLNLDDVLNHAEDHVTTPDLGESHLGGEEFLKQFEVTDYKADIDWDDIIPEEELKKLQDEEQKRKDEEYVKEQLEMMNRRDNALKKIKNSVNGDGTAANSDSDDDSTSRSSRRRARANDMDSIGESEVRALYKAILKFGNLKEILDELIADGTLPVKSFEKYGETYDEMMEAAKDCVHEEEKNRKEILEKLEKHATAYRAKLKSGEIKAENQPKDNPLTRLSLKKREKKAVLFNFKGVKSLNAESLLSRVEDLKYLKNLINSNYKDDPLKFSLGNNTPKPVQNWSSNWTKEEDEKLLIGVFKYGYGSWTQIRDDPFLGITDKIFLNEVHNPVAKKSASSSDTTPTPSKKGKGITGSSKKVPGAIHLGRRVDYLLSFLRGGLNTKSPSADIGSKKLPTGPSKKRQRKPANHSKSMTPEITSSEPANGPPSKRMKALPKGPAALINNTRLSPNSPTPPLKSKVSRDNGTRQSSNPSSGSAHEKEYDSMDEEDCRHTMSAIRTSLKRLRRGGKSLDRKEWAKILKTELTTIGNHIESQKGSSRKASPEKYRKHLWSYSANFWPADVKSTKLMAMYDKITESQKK

Sialic acid-binding Ig-like lectin 9 (Homo sapiens), sequence (Q9Y336 whole entry): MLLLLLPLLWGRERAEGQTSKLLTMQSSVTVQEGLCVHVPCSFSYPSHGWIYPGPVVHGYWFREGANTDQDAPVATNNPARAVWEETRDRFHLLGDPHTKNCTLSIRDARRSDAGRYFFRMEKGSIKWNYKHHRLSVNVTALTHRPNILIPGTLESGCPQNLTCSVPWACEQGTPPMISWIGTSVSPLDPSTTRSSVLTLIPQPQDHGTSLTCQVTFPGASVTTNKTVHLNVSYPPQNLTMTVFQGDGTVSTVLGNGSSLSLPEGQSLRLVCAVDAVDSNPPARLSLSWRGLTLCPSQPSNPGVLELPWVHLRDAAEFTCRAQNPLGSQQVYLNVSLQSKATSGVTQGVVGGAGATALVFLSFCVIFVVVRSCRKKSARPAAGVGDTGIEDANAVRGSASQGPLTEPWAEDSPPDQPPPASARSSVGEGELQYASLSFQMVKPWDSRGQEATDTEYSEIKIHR
Protein translocase subunit SecA (Escherichia coli (strain K12)), sequence (P10408 whole entry): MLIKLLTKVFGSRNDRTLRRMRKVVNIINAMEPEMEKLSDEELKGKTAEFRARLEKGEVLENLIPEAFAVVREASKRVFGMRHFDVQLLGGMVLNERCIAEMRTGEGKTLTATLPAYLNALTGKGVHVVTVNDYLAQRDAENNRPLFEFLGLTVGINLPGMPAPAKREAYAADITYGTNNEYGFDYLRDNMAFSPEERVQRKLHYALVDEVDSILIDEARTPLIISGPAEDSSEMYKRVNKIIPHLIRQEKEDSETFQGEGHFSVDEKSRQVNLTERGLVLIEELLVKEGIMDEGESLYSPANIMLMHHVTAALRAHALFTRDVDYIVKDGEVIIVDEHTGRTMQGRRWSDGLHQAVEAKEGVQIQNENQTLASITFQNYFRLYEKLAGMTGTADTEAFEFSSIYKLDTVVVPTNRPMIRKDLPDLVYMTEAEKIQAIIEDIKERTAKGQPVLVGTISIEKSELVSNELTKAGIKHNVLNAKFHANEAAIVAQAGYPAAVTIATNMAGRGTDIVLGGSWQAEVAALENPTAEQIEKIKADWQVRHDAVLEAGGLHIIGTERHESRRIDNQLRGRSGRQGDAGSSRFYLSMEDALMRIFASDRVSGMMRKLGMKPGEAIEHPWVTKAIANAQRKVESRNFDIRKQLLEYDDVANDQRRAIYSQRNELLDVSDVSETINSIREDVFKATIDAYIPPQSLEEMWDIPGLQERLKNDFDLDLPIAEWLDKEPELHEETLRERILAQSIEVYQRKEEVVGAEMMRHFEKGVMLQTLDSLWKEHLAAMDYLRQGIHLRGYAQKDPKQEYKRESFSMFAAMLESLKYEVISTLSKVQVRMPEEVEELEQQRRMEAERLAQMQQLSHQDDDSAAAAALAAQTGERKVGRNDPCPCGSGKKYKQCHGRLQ

As to `CN(Cc1cccnc1)[C@@H]1CN(CC2CC2)[C@@H]2CCCO[C@H]12`, the Percent Effect in [1] was -1.86%; in assay [2], 2.67%; in assay [3] it was 3.49%; in assay [4], 2.59%; in [5], 2.23%; in the assay on Trypanosoma cruzi, -4.05%. The Percent Effect in [6] was -57.2%; in assay [7] it was 3.42%; in the assay filed under Homo sapiens it was -1.28%; in [8], -18%; in [9], 2.08%; in assay [10], 5%. Also, in assay [11], the Percent Effect is -8.32%.
On to `c1ccc(CN2C[C@@H]3OCCN(c4ncccn4)[C@@H]3C2)nc1`, for which the Percent Effect in assay [1] was -3.31%; in assay [2], 5.33%; in [3], -0.456%; in assay [4], 12.4%; in assay [5], 1.5%; with Trypanosoma cruzi, -4.53%. The Percent Effect in assay [6] is -1.17%; in assay [7], -2.73%; in the assay filed under Homo sapiens, 6.09%; in [8], 1.03%; in assay [9] it was 6.38%; in assay [10], 8.97%. The Percent Effect in assay [11] is -1.36%.
On to `c1ccc(O[C@H]2CC[C@H]3[C@H]2OCCN3Cc2nccs2)nc1`, for which the Percent Effect is -1.17% in [1]; -5.2% in [2]; 5.47% in assay [3]; -3.9% in [4]; 10.1% in [5]; 7.57% in the assay with Trypanosoma cruzi. Also, the Percent Effect was -41.4% in assay [6]; 13.6% in [7]; 21% in the assay listed under Homo sapiens; -14.7% in assay [8]; 3.23% in assay [9]; 8.64% in assay [10]. The Percent Effect in assay [11] is -5.68%.
For `Cc1nnc([C@H]2CC[C@@H]3[C@@H](CCN3Cc3c(C)noc3C)O2)o1`, the Percent Effect in assay [1] is -0.00919%; in assay [2], 8%; in assay [3] it was 2.12%; in assay [4], 3.84%; in [5], -0.659%; in the assay on Trypanosoma cruzi, -5.79%. For the same compound, the Percent Effect in [6] was -54.3%; in [7], 11.4%; in the assay filed under Homo sapiens, -18.2%; in assay [8] it was -1.17%; in assay [9], 6.25%; in assay [10], 22.5%. In [11], the Percent Effect is -6.76%.
